# Inconclusive results are not listed. A number with no mark means an inactive call. Active and inactive are the calls of the source. Calls come from the whole dose curve; as a rule, active = well fitted activation curve with a large enough effect; inconclusive = small, poorly fitted or top-dose-only effect; inactive = no such curve, though single readings can be large or run the other way.
# Target: Cellular tumor antigen p53 (Homo sapiens) (UniProt P04637)
# Assay: Primary qHTS for small molecule compounds that upregulate eGFP-tagged delta133p53alpha (in N-terminal) cells. (AID 2060322); note: nearly all actives have a fitted effect of over 75% in size;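 for activation: series mostly up to about 56 µM; 0% = DMSO vehicle and 100% = reference activator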
# Details: NCI-H358 eGFP-delta133p53alpha fluorescence, 24 h; activation: stronger effect = higher value
# Summary of the method: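 NCI-H358 cells pre-induced 24 h with 10 ng/ml doxycycline to express N-terminal eGFP-delta133p53alpha, then dosed 24 h at 37C without doxycycline; fixed, Hoechst-stained, GFP intensity by laser scanning cytometry, normalized to DMSO (0%) and 57.5 uM 5-azacytidine (100%).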
# Potency is the fitted concentration of half-maximal effect.
# Cellular tumor antigen p53 (Homo sapiens), sequence (P04637 whole entry, looked up): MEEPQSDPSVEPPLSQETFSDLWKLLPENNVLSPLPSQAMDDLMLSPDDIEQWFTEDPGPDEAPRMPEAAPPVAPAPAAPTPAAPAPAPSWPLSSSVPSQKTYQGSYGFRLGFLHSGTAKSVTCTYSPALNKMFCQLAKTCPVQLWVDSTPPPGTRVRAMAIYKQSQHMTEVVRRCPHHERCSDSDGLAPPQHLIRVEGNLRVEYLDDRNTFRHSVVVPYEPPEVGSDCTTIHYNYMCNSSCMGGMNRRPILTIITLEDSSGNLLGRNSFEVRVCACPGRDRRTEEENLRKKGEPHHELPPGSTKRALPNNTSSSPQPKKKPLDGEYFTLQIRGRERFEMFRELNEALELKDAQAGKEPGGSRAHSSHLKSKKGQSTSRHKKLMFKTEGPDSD
SMILES,activation [%],Potency
CCC(Sc1nnc2c(n1)[nH]c1ccccc12)C(=O)N1c2ccccc2Sc2ccccc21 (stereo not given),12.3,
CCN(CC)CCNC(=O)c1c(C)[nH]c(C=C2C(=O)Nc3ccc(F)cc32)c1C,,12.5 µM (active)
O=C(O)C1CCC1,-6.69,
CC1(C)O[C@@H]2C[C@H]3[C@@H]4CCC5=CC(=O)CC[C@]5(C)[C@@]4(F)[C@@H](O)C[C@]3(C)[C@]2(C(=O)CCl)O1,-1.67,
O=c1cc[nH]c(=O)[nH]1,-12.6,
Nc1nc(Cl)nc2c1ncn2[C@@H]1O[C@H](CO)[C@@H](O)[C@H]1F,-22.8,
C=CCNc1nc(NCC=C)nc(N2CCN(C(c3ccc(F)cc3)c3ccc(F)cc3)CC2)n1,-14.2,
C=CC(=O)Nc1cccc(Nc2nc(NC3CCC(N(C)C)CC3)nc3c2ncn3C(C)C)c1 (stereo not given),,4.85 µM (active)
CN(C)CC/C=C1\c2ccccc2Sc2ccc(Cl)cc21,0,
Cc1ccc2nc(NC(=O)CSc3nc4c(c(=O)n3C)SC(C)C4)sc2c1 (stereo not given),21.2,
COc1ccc2nc(SCc3ncc(C)c(OC)c3C)[nH]c2c1,7.34,
CC[C@H](NC(=O)[C@H](C)NC)C(=O)N1C[C@@H](O)C[C@H]1Cc1c(-c2[nH]c3cc(F)ccc3c2C[C@H]2C[C@H](O)CN2C(=O)[C@H](CC)NC(=O)[C@H](C)NC)[nH]c2cc(F)ccc12,21.3,
COc1cc([C@@H]2c3cc4c(cc3[C@@H](O[C@@H]3O[C@@H]5CO[C@@H](c6cccs6)O[C@@H]5[C@H](O)[C@@H]3O)[C@H]3COC(=O)[C@H]23)OCO4)cc(OC)c1O,-12.2,
Cc1[nH]cnc1-c1ccc(Cl)cc1,15.3,
CO[C@@H]1C(N(C)C(=O)c2ccccc2)C[C@H]2O[C@]1(C)n1c3ccccc3c3c4c(c5c6ccccc6n2c5c31)C(=O)NC4=O (stereo not given in full),,9.68 µM (active)
COC(=O)C(c1ccccc1Cl)N1CCc2sccc2C1 (stereo not given),10.7,
O=C(Nc1cccc2c(=O)cc(-c3nn[nH]n3)oc12)c1ccc(OCCCCc2ccccc2)cc1,-4.79,
CC1(C)OC(=O)NC1=O,-15.3,
COC(=O)/C=C\C(=O)OC,-9.6,
COc1ccc(-c2cc(C(F)F)nn2-c2ccc(S(N)(=O)=O)cc2)cc1F,-21.8,

SMILES,activation [%],Potency
Cc1c(C)n(Cc2ccccc2)c2ccc(C(=O)OCCN(C)C)cc12,-0.837,
C[n+]1ccccc1/C=N/O,15.3,
CC1(C)O[C@@H]2[C@@H](CO[C@@]3(COS(N)(=O)=O)OC(C)(C)O[C@@H]23)O1,-2.51,
Cn1c(=O)c2c(ncn2CC(=O)O)n(C)c1=O,1.69,
Cc1ccccc1N1CCN(CCc2nnc3n2CCCC3)CC1,-10.7,
CN(C)CC[C@H](c1ccc(Cl)cc1)c1ccccn1,26.7,
CC(C)OC(=O)c1cc2c(OCC(O)CNC(C)(C)C)cccc2[nH]1 (stereo not given),20.9,
CC[C@@]1(O)C(=O)OCc2c1cc1n(c2=O)Cc2c-1nc1ccccc1c2/C=N/OC(C)(C)C,,0.0978 µM (active)
CCCCC(CC)COC(=O)c1ccccc1O (stereo not given),-22.6,
C/C=C(/C(=C/C)c1ccc(O)cc1)c1ccc(O)cc1,15.1,
CCOC(=O)C(=O)c1csc(NC=O)n1,-16.4,
C/C=C1\[C@H]2C=C(C)C[C@]1(N)c1ccc(=O)[nH]c1C2,5.08,
NS(=O)(=O)c1cc(C(=O)NN2C[C@H]3[C@H]4CCC(C4)[C@H]3C2)ccc1Cl,0,
CC(O)=C(C#N)C(=O)Nc1ccc(C(F)(F)F)cc1,11.7,
Cc1ccc(S(=O)(=O)NC(=O)NC2CCCC2)cc1,23.2,
FC1(F)C(F)(F)C(F)(F)C2(F)C(F)(F)C(F)(F)C(F)(F)C(F)(F)C2(F)C1(F)F (stereo not given),-7.34,
CCC(C(=O)O)c1ccc(N2Cc3ccccc3C2=O)cc1 (stereo not given),18.6,
NC(=O)NN=Cc1ccc([N+](=O)[O-])o1,13.5,
O=c1[nH]cnc2nc[nH]c12,-9.6,
NC(=O)NC1N=C([O][Al])NC1=O (stereo not given),8.47,

# Reference: PubChem BioAssay (NCATS)
